36 compounds from PubChem BioAssay (NCATS) can be followed below.

The structures appear in SMILES notation. Inconclusive results are not listed. The source holds several records for some structures; these can differ, active in one and inactive in another. Unmarked numbers belong to inactive results. Active and inactive are the calls of the source. Calls follow the shape of the dose curve; as a rule, active = well fitted curve in the direction sought with a large enough effect; inconclusive = small, poorly fitted or top-dose-only effect, or another doubt; inactive = no such curve, though single readings can be large; an effect the other way counts as inactive or inconclusive.

The target in test [1] is Cytochrome P450 3A7 (Homo sapiens) (UniProt P24462). The experiment in a line: Cytochrome P450 family 3 subfamily A member 7 (CYP3A7) small molecule antagonists: luciferase biochemical qHTS assay (AID 1963596). Also: % is scaled to controls: 0 for no effect and ±100 for the full control effect; nearly all actives have a fitted effect of over 40% in size. Summed up: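 Biochemical CYP3A7 activity measured with P450-Glo system: luciferin formed from proluciferin substrate in NADPH-driven reaction (1 h, room temperature) after 10 min compound preincubation. Signal in relative luminescence units.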
Sequence of Cytochrome P450 3A7 (Homo sapiens) (P24462 whole entry, looked up): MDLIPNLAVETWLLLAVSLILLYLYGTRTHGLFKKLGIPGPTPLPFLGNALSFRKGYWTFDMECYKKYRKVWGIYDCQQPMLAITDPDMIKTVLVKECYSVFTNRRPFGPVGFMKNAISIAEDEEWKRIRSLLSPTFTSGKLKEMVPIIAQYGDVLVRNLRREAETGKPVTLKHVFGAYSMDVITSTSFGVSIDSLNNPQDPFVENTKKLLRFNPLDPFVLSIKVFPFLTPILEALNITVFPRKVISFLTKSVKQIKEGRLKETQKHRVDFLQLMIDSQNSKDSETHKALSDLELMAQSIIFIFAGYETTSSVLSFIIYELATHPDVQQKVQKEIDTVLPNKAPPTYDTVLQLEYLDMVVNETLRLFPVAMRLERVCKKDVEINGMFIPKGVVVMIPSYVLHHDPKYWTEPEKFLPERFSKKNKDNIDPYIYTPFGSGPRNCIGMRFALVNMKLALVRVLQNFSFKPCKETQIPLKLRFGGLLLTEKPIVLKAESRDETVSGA
Background: In qHTS, concentration-response curves come from the screen itself.

Test [2] in a line: Cellular viability qHTS for adrenocortical cancer (ACC) cell line SW-13 (AID 1963989).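 Also: cells grown in serum-free medium with ITS supplement; % is scaled to controls: 0 for no effect and ±100 for the full control effect; nearly all actives have a fitted effect of over 65% in size.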 The following applies: SW-13 ACC cells viability, CellTiter-Glo, 48 h; activity (max response): hits give low values. In outline:
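SW-13 cells in ITS-supplemented serum-free DMEM were plated overnight, then exposed for 48 h at 37C to compound titrations (up to 46 uM final). Viability was read by CellTiter-Glo luminescence; four-parameter logistic fits gave IC50 and efficacy.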

A short description of test [3]: Cellular viability qHTS for adrenocortical cancer (ACC) cell line NCI-H295R (AID 1963990).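 Also: 0% = DMSO only wells and -100% = full killing with cytotoxic reference compound; nearly all actives have a fitted effect of over 60% in size.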 Summed up:
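Luminescent ATP read-out (CellTiter-Glo, 20 min RT) after 48 h drug exposure of NCI-H295R cells; a titration up to 46 uM final. Data normalized to doxorubicin (100% inhibition) and DMSO (0%); 4-parameter fit gives IC50, max response.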

Test [4] is described as follows: Viability qHTS for spleen associated tyrosine kinase inhibitor (SYKi) naive MV4-11 cells (AID 1963823). Also: nearly all actives have a fitted effect of over 40% in size. Also: potency is read from the fitted curve at half-maximal effect. In outline: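 Cells: MV4-11, SYK inhibitor naive, 500 per well. Treatment: library compounds, 72 hr, 37 C, 5% CO2. Read-out: CellTiter-Glo luminescence after 10 min RT.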
A short description of test [5]: Viability qHTS for spleen associated tyrosine kinase inhibitor (SYKi) drug resistant MV4-11 cells (AID 1963824). Also: nearly all actives have a fitted effect of over 35% in size. Also: potency is read from the fitted curve at half-maximal effect. Summed up:
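SYK-inhibitor-resistant MV4-11 AML cells were seeded at 500 per well onto compound and cultured 72 hours (37 °C, 5% CO2). CellTiter-Glo was then added, and after 10 min at room temperature, luminescence gave viability.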

Test [6] can be described thus: Quantitative highthroughput screen to assess conditional lethalithy of NOMO1 cells grown in RPMI1640 with untreated serum (RPMI+s) (AID 1963876).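 Also: 100% = DMSO wells and 0% = empty wells without cells; nearly all actives have a fitted effect of over 35% in size.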 In outline:
(§1)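 Each medium arm—HPLM with 10% dialyzed FBS, or RPMI1640 with 5 mM glucose and 10% untreated or dialyzed FBS—was screened against an 11-point, 3-fold compound titration for 48 h at 37 °C, with CellTiter-Glo luminescence as endpoint.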

The nature of test [7]: Quantitative highthroughput screen to assess conditional lethalithy of NOMO1 cells grown in RPMI1640 with dialyzed fetal bovine serum (RPMI+ds) (AID 1963877).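 Also: series mostly up to about 46 µM; 100% = DMSO control wells and 0% = empty wells; nearly all actives have a fitted effect of over 30% in size.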 Summed up:
as §1

Test [8] is described as follows: Quantitative highthroughput screen to assess conditional lethalithy of NOMO1 cells grown in Human Plasma-Like Medium with dialyzed fetal bovine serum (HPLM+ds) (AID 1963878).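 Also: 100% = DMSO wells and 0% = empty wells on each plate; nearly all actives have a fitted effect of over 35% in size.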 Summed up: as §1
Test [9] in a line: Quantitative highthroughput screen to assess conditional lethalithy of P12 Ichikawa cells grown in Human Plasma-Like Medium with dialyzed fetal bovine serum (HPLM+ds) (AID 1963879). Also: series mostly up to about 46 µM; nearly all actives have a fitted effect of over 35% in size. The following applies: Potency: viability. In outline:
as §1

The nature of test [10]: Quantitative highthroughput screen to assess conditional lethalithy of P12 Ichikawa cells grown in RPMI1640 with dialyzed fetal bovine serum (RPMI+ds) (AID 1963880). As to conditions: Potency: P12-Ichikawa viability. Summed up: as §1
Test [11] in a line: Quantitative highthroughput screen to assess conditional lethalithy of P12 Ichikawa cells grown in RPMI1640 with untreated serum (RPMI+s) (AID 1963881). As to conditions: Potency: viability. In outline: as §1
Test [12] is described as follows: Quantitative highthroughput screen to assess conditional lethalithy of SEM cells grown in Human Plasma-Like Medium with dialyzed fetal bovine serum (HPLM+ds) (AID 1963882). In outline: as §1
Test [13] can be described thus: Quantitative highthroughput screen to assess conditional lethalithy of SEM cells grown in RPMI1640 with unreated serum (RPMI+s) (AID 1963883). Summed up: as §1

Regarding `CC(C)(C)c1ccc(C(=O)CCCCl)cc1`, the Potency result in test [1] and in [3] was “inactive” throughout. Further, the activity (max response) in test [2] was 6.38%.
`Fc1ccc(C(c2ccc(F)cc2)N2CCNCC2)cc1`: the Potency result in test [1] and in test [3] was “inactive” in each case. For the same compound, the activity (max response) in test [2] was 4.07%.
With `O=C(Oc1ccccc1)c1cccc(C(=O)Oc2ccccc2)c1`, the Potency entry in test [1] and in test [3] was “inactive” throughout. In addition, in test [2], the activity (max response) is -1.98%.
As for `Cl/C(=C\n1cncn1)c1ccc(Cl)cc1Cl`, the Potency entry in test [1] and in test [3] was “inactive” in each case. The activity (max response) in [2] was 2.66%.
As for `COc1ccc(-c2cc(C(F)F)nn2-c2ccc(S(N)(=O)=O)cc2)cc1F`, the Potency result in test [1] and in test [3] was “inactive” each time. The activity (max response) in test [2] is -7.1%.
As for `CC(C)(Oc1ccc(Cl)cc1)C(=O)O`, the Potency entry in [1] and in [3] was “inactive” throughout. Also, the activity (max response) in test [2] is -3.02%.
Consider `O=C(O)c1[nH]n(-c2ccc(S(=O)(=O)O)cc2)c(=O)c1N=Nc1ccc(S(=O)(=O)O)cc1`, for which the Potency entry in [1] and in [3] was “inactive” throughout. In addition, the activity (max response) in [2] was 6.82%.
On to `NC(=O)CC[C@@H]1NC(=O)[C@H](Cc2ccccc2)NC(=O)[C@H](Cc2ccc(O)cc2)NC(=O)CCSSC[C@@H](C(=O)N2CCC[C@H]2C(=O)N[C@@H](CCCN=C(N)N)C(=O)NCC(N)=O)NC(=O)[C@H](CC(N)=O)NC1=O`, for which the Potency entry in test [1] and in test [3] was “inactive” each time. Also, the activity (max response) in [2] is -1.25%.
Take `COc1cc2nc(Cl)nc(N)c2cc1OC`: the Potency entry in test [1] and in test [3] was “inactive” in each case. For the same compound, in [2], the activity (max response) is 1.23%.
Consider `CCCCCCCCCCCCCCCC(=O)OC(C)C`, for which the Potency entry in test [1] and in test [3] was “inactive” in each case. For the same compound, the activity (max response) in test [2] is 6.75%.
For `Cn1cc(Nc2cnccc2C(=O)O)c2cccnc21`, the Potency result in test [4] and in test [5] was “inactive” each time.
Consider `CCN1CCN(C(=O)N[C@@H](C(=O)N[C@@H]2C(=O)N3[C@@H]2SC(C)(C)[C@@H]3C(=O)O)c2ccccc2)C(=O)C1=O`, for which the Potency result in test [4] and in test [5] was “inactive” each time.
As to `C/C=C/C=C/C(O)=C1/C(=O)[C@]2(C)C(=O)[C@@](C)(O)[C@H]1[C@H]([C@@]1(C)OC(=O)C(C)=C1O)[C@H]2C(=O)CC/C=C/C`, the Potency entry in test [4] was “inactive”.
Consider `CC(=O)O[C@@H]1[C@@H](CO)O[C@@](CO)(O[C@H]2O[C@H](COC(=O)/C=C/c3ccccc3)[C@@H](O)[C@H](O)[C@H]2O)[C@H]1O`, for which the Potency entry in test [4] and in test [5] was “inactive” throughout.
For `COc1ccc2c(c1)C(C(=O)N(Cc1ccc(N(C)C)cc1)c1ccc(C(C)C)cc1)CCC2` (stereo not given), the Potency in [4] was 16.4 µM (active); in test [5] it was 14.6 µM (active).
On to `CCCCc1nc(C)c(CC(=S)N(C)C)c(=O)n1Cc1ccc(-c2ccccc2-c2nn[nH]n2)cc1`, for which the Potency result in test [4] and in test [5] was “inactive” throughout.
Turning to `Cc1cccc(N(C)C(=S)Oc2ccc3c(c2)C2CCC3C2)c1` (stereo not given), the Potency entry in test [4] and in [5] was “inactive” in each case.
On to `CN(C)CCN(Cc1ccc(-c2ccc(CNCCc3ccccc3)cc2)cc1)C(=O)CCC1CCCC1`, for which the Potency in [4] was 1.03 µM (active); in [5], 0.92 µM (active).
Regarding `CC1(C)CCC2(C(=O)O)C(O)CC3(C)C(=CCC4C5(C)CCC(OC6OC(CO)C(O)C(O)C6OC6OC(CO)C(O)C(O)C6OC6OCC(O)(CO)C6O)C(C)(C)C5CCC43C)C2C1` (stereo not given), the viability (% of control) in test [4] is 68.6% [at 9.25 µM]. Further, the viability, % of control in [5] was 84.8% [at 9.25 µM].
Turning to `Cc1ccc(C2(COC(=O)C(C)C)CO2)c(OC(=O)C(C)C)c1` (stereo not given), the Potency was 1.8 µM (active) in [4] and 2.02 µM (active) in test [5].
`CC1(C)C2CCC1(C)C(OC(=O)C(O)(CC(=O)O)CC(=O)O)C2` (stereo not given): the Potency result in test [4] and in test [5] was “inactive” each time.
For the compound `C=C1C(=O)OC2C1CCC1(C)C(O)CCC(=C)C21` (stereo not given), the Potency in test [4] is 9.2 µM (active); in test [5] it was 4.61 µM (active).
On the same counts, the results for `O=C(Nc1nc2cc(C(F)(F)F)cc(NC3CC3)n2n1)c1cccnc1` are 3.66 µM (active) and 2.59 µM (active).
The like results for `O=C1N=C(O)S/C1=C\c1ccc2nccnc2c1` were, in that order, 13 µM (active) and 13 µM (active).
The like results for `CC(C)CC(=O)NCCn1cc(C(=O)O)c(=O)cc1C(O)c1ccccc1` (stereo not given) were, in that order, “inactive” and “inactive”.
For `Clc1ccccc1CNCC1CCC(CNCc2ccccc2Cl)CC1` (stereo not given), the Potency in [4] is 11.6 µM (active); in test [5] it was 14.6 µM (active).
For `COc1ccc(-n2c(SCC#N)nc3sc4c(c3c2=O)CCCC4)cc1`, the Potency entry in test [4] is “inactive”.
Take `CC(C)C(C)C(O)C1CC23CC(=O)C4(O)C(=C2CCC3C1C)C=CC1(O)CC(O)CCC14C` (stereo not given): the Potency result in [4] was “inactive”. The Potency in test [5] is 7.09 µM (active).
For `CC(C)=C[C@@H]1[C@H](CO[C@@H]2O[C@H](CO)[C@@H](O)[C@H](O)[C@H]2O)C1(C)C`, the Potency in test [4] is 7.18 µM (active); in test [5], 4.53 µM (active).
With `Cn1c(CNc2ccc(C(=N)N)cc2)nc2cc(C(=O)N(CCC(=O)O)c3ccccn3)ccc21`, the Potency was 4.61 µM (active) in [4] and 4.11 µM (active) in [5]. Besides, the viability (% of control) in test [4] was 81.5% [at 0.588 µM]. Moreover, the viability, % of control in test [5] was 94.3% [at 0.588 µM]. In addition, the Potency entry in test [6], in test [7], in test [8], in test [9], in test [10] and in test [11] was “inactive” throughout. In addition, the Potency result in [12] and in test [13] was “inactive” in each case. For the same compound, the activity (max response) in test [2] is 9.7%. The activity change, negative = viability loss in [3] was 15.5% [at 0.587 µM].
As to `C=C1[C@@H]2CC[C@@]3(C)[C@H](c4ccoc4)OC(=O)C[C@]13O[C@H]1CC(=O)C(C)(C)[C@H](C(O)C(=O)OC)[C@]12C` (stereo not given in full), the Potency entry in test [4] was “inactive”.
On to `CC(=O)O[C@@H]1CC2C(C)(C)C(=O)C=C[C@]2(C)C2CC[C@@]3(C)[C@H](c4ccoc4)OC(=O)[C@H]4O[C@]43[C@@]21C` (stereo not given in full), for which the Potency in [4] is 10 µM (active); in [5], 7.09 µM (active).
The like results for `CCCCCCOC(=O)/N=C(\N)c1ccc(NCc2nc3cc(C(=O)N(CCC(=O)OCC)c4ccccn4)ccc3n2C)cc1` were, in that order, 1.3 µM (active) and 0.82 µM (active).
The like results for `O=C(/C=C/c1ccccc1O)O[C@@H]1O[C@H](CO)[C@@H](O)[C@H](O)[C@H]1O` were, in that order, “inactive” and “inactive”.
Take `CC(=O)O[C@H]1CC[C@@]2(C)C(CC[C@@H](C)[C@]23Cc2c(O)cc4c(c2O3)CN([C@@H](CCC(=O)O)C(=O)O)C4=O)C1(C)C` (stereo not given in full): the Potency entry in test [4] was “inactive”.
Consider `COC(=O)C1=C[C@@H](O)[C@@H](O)[C@H](O[C@@H]2O[C@H](CO)[C@@H](O)[C@H](O)[C@H]2OC(=O)/C=C/c2ccccc2)C1`, for which the Potency entry in test [4] and in [5] was “inactive” throughout.
